From PubChem BioAssay (NCI) come the findings set out here.

SMILES strings stand for the structures. About 83,000 compounds went through this panel and 20% of them were active in at least one assay; those are over-represented in the sample as a whole.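 A percent growth of 40 corresponds to 60% growth inhibition; 0 means no net growth; -100 means all cells died. Active threshold: below 10.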 Values without a mark were called inactive. Activity calls are given as the source filed them.

For this experiment, the system named is HCC-2998 colon. The experiment is described as follows: NCI-60 one-dose screen, 48 h (100 = growth as untreated, 0 = no growth, -100 = all killed). Conditions: 10 µM unless noted.
As to `C=C(C)[C@@H]1CC[C@]2(COCCCNCCCN)CC[C@]3(C)[C@H](CC[C@@H]4[C@@]5(C)CC[C@H](O)C(C)(C)[C@@H]5CC[C@]43C)[C@@H]12`, the growth is -71.5% (active).
The value for `CN1CCN(Cc2ccc(NC(=O)c3cncc(C#Cc4cnc5ccc(OCC6COC6)nn45)c3)cc2C(F)(F)F)CC1` was -77.4% (active); that for `CCN(CC)S(=O)(=O)c1ccc(-c2nc(C(Cl)Cl)nc3cc(-c4ccc(F)cc4)nn23)cc1` was 7.38% (active).
Take `O=C(COc1ccc(/C=C2\C(=O)Nc3ccc(F)cc32)cc1)Nc1ccccc1`: the growth was 101%.
Consider `CN1CCN(c2ccc(Nc3nc(NCCCNS(=O)(=O)c4ccc(F)cc4)c4sccc4n3)cc2)CC1`, for which the growth was 74.3%.
For `COc1cccc(N2CCN(C3=C(Cl)C(=O)c4ncccc4C3=O)CC2)c1` the value was 106%; for `C#CCOc1cccc(-c2nc(N)nc(Nc3ccccc3SSc3ccccc3Nc3nc(N)nc(-c4cccc(OCC#C)c4)n3)n2)c1`, 94.6%.
The value for `O=C(CSc1nnc(-c2ccc(Cl)cc2)n1-c1ccccc1)Nc1ccc(Cl)cc1` was 70.1%.
Take `NC(=O)n1c(=O)n(-c2cccc(C(F)(F)F)c2)c(=O)c2cc(-c3ccc(F)cc3F)ccc21`: the growth was 10.7%.
The value for `C#CCOc1ccc(/C=N/Nc2nc(-c3ccc(OC)cc3)cs2)cc1` was 103%.
For `O=C(CSc1nnc(-c2ccc(Cl)cc2)n1-c1ccccc1)Nc1ccccc1Cl` the value was 88.3%.
Turning to `CCOC(=O)c1c(NC(=O)c2cccc(C(F)(F)F)c2)sc2c3c(ccc12)OCN(C)C3`, the growth was -88.9% (active).
Take `CN1CCN(Cc2ccc(NC(=O)c3cncc(C#Cc4cnc5ccc(OCCCS(C)(=O)=O)nn45)c3)cc2C(F)(F)F)CC1`: the growth is -22% (active).
With `CCOC(=O)c1c(NCC(=O)Nc2cccc([N+](=O)[O-])c2)sc(C(C)=O)c1C`, the growth was -62.3% (active).
For the molecule `N#Cc1c(-c2cccs2)cc(-c2cnccn2)nc1SCC(=O)N/N=C/c1ccccc1`, the growth is 71%.
`CN1CCN(Cc2ccc(NC(=O)c3cncc(C#Cc4cnc5ccc(O[C@@H]6CCOC6)nn45)c3)cc2C(F)(F)F)CC1`: the growth was -85% (active).
For `O=C(CCCCCCNC(=O)c1csc(Br)n1)NO` the value was 63%; for `O=C(NCCNc1cc(-c2cn(-c3ccccc3)nc2-c2cccc(O)c2)ccn1)Nc1cc(C(F)(F)F)cc(C(F)(F)F)c1`, 96.2%; for `COC(=O)c1ccc(NC2=C(Cl)C(=O)c3nc(C)ccc3C2=O)cc1`, 102%.
The value for `CCOP(=O)(OCC)OC[C@]12CCC(C)(C)C[C@H]1C1=CC[C@@H]3[C@@]4(C)CC[C@H](OP(=O)(OCC)OCC)C(C)(C)[C@@H]4CC[C@@]3(C)[C@]1(C)CC2` was 73.1%.
For `C/C(=N/N)c1nnn(-c2ccc(Br)cc2)c1C` the value was 107%.
Take `O=C(N/N=C\c1ccc(F)cc1)c1ccc2nc(-c3ccc(Br)cc3)[nH]c2c1`: the growth is 31.3%.
As for `O=C1Nc2ccc(F)cc2/C1=C\C(=O)c1ccc(NS(=O)(=O)c2ccccc2)cc1`, the growth was 116%.
For `CCCCCc1ccc(S(=O)(=O)Nc2cc(-c3csc(N)n3)ccc2OC)cc1` the value was 111%; for `CN1CCN(c2ccc(Nc3nc(NCCNS(=O)(=O)c4ccc5ccccc5c4)c4sccc4n3)cc2)CC1`, 72.3%; for `CCn1c2ccc(/C=N/N(C)S(=O)(=O)CCN(C)C)cc2c2cc(/C=N/N(C)S(=O)(=O)CCN(C)C)ccc21`, 63.4%.
